The panel holds about 83,000 compounds, 20% with a hit somewhere; the sample as a whole holds those more often.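 Step 1: grow cells in 96-well plates. Step 2: add test compound at a single concentration. Step 3: incubate 48 h. Step 4: record percent growth.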 Activity calls are given as the source filed them. Rule for the calls: active = growth percent below 10; inactive = the rest.

This assay concerns A498 renal. In words: NCI-60 one-dose screen, 48 h (100 = growth as untreated, 0 = no growth, -100 = all killed). The conditions noted are these: 10 µM unless noted.
On to `CCN(CC)CCCCCCNc1cc(OC)cc2cccnc12`, for which the growth is 63.5% (inactive). For the compound `COc1ccccc1Nc1cc(O)c2c(=O)cc(-c3ccccc3)oc2c1`, the growth was 11.6% (inactive). For the compound `COc1ccc(C(O)c2cc3c(N)c(C(=O)Nc4ccc(Cl)cc4)sc3nc2C)cc1` (stereo not given), the growth is -5.66% (active). Then `COc1cc(NCC(O)CN(CC(C)C)CC(C)C)c2nc(C)ccc2c1` (stereo not given), with 86.2% (inactive); and `CCCCCCCCCCN=C(N)N=C(N)N`, with 54.9% (inactive). Then `COc1ccc(C(O)c2cc3c(N)c(C(=O)Nc4cccc(Br)c4C)sc3nc2C)cc1` (stereo not given), with -16.1% (active); and `CCCCCCCCCCCCCCCCCCOc1ccccc1N`, with 61.8% (inactive); and `CC(=O)O[C@H]1CC[C@@]2(C)[C@@H](CC[C@@H]3[C@@H]2CC[C@@]2(C)[C@H]3CC[C@]2(O)C(C)=O)C1`, with 90% (inactive). For `CCC1(CC)NC(=O)c2c(c3ccc(Cl)c(Cl)c3n2C)C1C#N` (stereo not given) the value was 84.9% (inactive). In the case of `COc1ccc(C2CC(c3cccc(Nc4ccncc4)c3)=NN2c2cc(Cl)cc(Cl)c2)cc1` (stereo not given), the growth is 95.7% (inactive). As to `CC(=O)Nc1ccc(S(=O)(=O)NC2CCCCC2)cc1`, the growth was 64.3% (inactive). Then `Clc1ccc(N2N=C(c3cccc(Nc4ccncc4)c3)CC2c2ccccc2)cc1` (stereo not given), with 84.5% (inactive); and `CN1C2CCC1CN(c1cnc(C(=O)Nc3cc(F)cc4cccnc34)cn1)C2`, with 74.9% (inactive); and `C=Cc1cc[n+](CCCCCCCCCCCC)cc1`, with 94.9% (inactive).

`CCCCCCCCCCCCCCCC(=O)OC[C@@]1(O)C[C@@]23CC[C@@H]4C(C)(C)[C@H](O)CC[C@@]4(C)[C@@H]2CC[C@H]1C3`: the growth was 105% (inactive).
